Laboratory results from PubChem BioAssay AID652119 (Broad Institute, 2013).
A number with no mark means an inactive call.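 How the source made its calls: active means compounds whose fitted half-maximal cell-killing potency is at most twice their top tested dose; inconclusive means flat curve with 30 to 70% signal loss, or poor fit; inactive means the rest.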

experiment: HEK293 cell cytotoxicity, dose response, cytotoxicity control, HEK293T, ATP luminescence, dry powder (AID 652119); conditions: HEK293T viability, CellTiter-Glo ATP luminescence, 48 h; series mostly up to 26 µM; activity change, negative = cytotoxicity: at the top concentration

Row | SMILES | activity change, negative = cytotoxicity
1 | CCOC(=O)C1(CCOc2ccccc2)CCN(Cc2ccc(OC)cc2)CC1 | -18.6%
2 | CCOC(=O)C1(Cc2ccccc2)CCN(Cc2ccc(O)c(Cl)c2)CC1 | -9.71%
3 | C=CCOc1ccc(CN2CCC(CCOc3ccccc3)(C(=O)NC3CCCC3)CC2)cc1Cl | -9.63%
4 | CCOC(=O)C1(CCOC)CCCN(Cc2ccc(Cl)cc2)C1 (configuration not stated) | -10.5% [at 8 µM]
5 | C/C1=C\[C@@H](O)C(C)(C)CCCC2(C)OC2C[C@@H]1OC(=O)c1ccc(O)cc1 (some centres not stated) | -1.63%
6 | C=CCOc1ccc(CN2CCC(CCOc3ccccc3)(C(=O)O)CC2)cc1Cl | 12.4%
7 | O=C(NC1CCCC1)C1(CCOc2ccccc2)CCN(Cc2ccc(O)c(Cl)c2)CC1 | -9.61%
8 | CCOC(=O)C1CCN(C(=O)OC(C)(C)C)CC1 | 5.27%
9 | O=C(N1CCCC1)C1(CCOc2ccccc2)CCN(Cc2ccc(O)c(Cl)c2)CC1 | -0.18%
10 | C=CCOc1ccc(CN2CCC(CCOc3ccccc3)(C(=O)OCC)CC2)cc1Cl | 39.7%
11 | CCOC(=O)c1c(CN2CCN(CCO)CC2)n(-c2ccccc2)c2cc(Br)c(O)cc12 | -10.7%
12 | O=C(Nc1ccccc1)C1(CCOc2ccccc2)CCN(Cc2ccc(O)c(Cl)c2)CC1 | -6.69%
13 | C=CCOc1ccc(CN2CCC(CCOc3ccccc3)(C(=O)N(C)CC)CC2)cc1Cl | -2.65%
14 | C/C1=C\C[C@H](OC(=O)c2ccc(O)cc2)/C(C)=C/[C@@H](O)C(C)(C)CCC1 | -21.8%
15 | CCOC(=O)C1(CCOC)CCN(Cc2ccc(O)c(Cl)c2)CC1 | -8.61%
16 | C=CCOc1ccc(CN2CCC(CCOc3ccccc3)(C(=O)N3CCCC3)CC2)cc1Cl | -23.9%
17 | CC(C)(C)OC(=O)C1(CCOc2ccccc2)CCN(Cc2ccc(O)c(Cl)c2)CC1 | -6.91%
18 | CCOC(=O)C1(CCOc2ccccc2)CCN(C(=O)c2ccc(O)c(Cl)c2)CC1 | -6.97%
19 | CCOC(=O)C1(CCOc2ccccc2)CCN(Cc2ccc3[nH]c(=O)oc3c2)CC1 | -10.6%
20 | CCOC(=O)C1(CCOc2ccccc2)CCN(Cc2cccc(Cl)c2)CC1 | -14.1%
21 | CCNC(=O)C1(CCOc2ccccc2)CCN(Cc2ccc(O)c(Cl)c2)CC1 | -7.22%
22 | CC(C)OC(=O)C1(CCOc2ccccc2)CCN(Cc2ccc(O)c(Cl)c2)CC1 | -10.5%
23 | CCOC(=O)C1(CCOc2ccccc2)CCN(Cc2ccc(O)cc2)CC1 | -0.127%
24 | CCOC(=O)C1(CCOc2ccccc2)CCN(Cc2ccc(O)c(Cl)c2)CC1 | -2.14%
25 | CCOC(=O)C1(CCOc2ccccc2)CCN(C(=O)OC(C)(C)C)CC1 | -9.74%
26 | CCOC(=O)C1(Cc2cccc(OC)c2)CCN(Cc2ccc(O)c(Cl)c2)CC1 | -15.9%
27 | CCOC(=O)C1(CCOc2ccccc2)CCN(Cc2ccc(OC)c(Cl)c2)CC1 | -4.83%
